Sa growth inh: blocks Staphylococcus aureus growth; S. aureus RN4220 growth, OD600, 20 h, 42 °C; stronger effect = lower value; relative growth, % (test concentration not listed); hit rate 0.53% among 170,000;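 active means relative growth at most 50% at the other temperature and 20+ points below 30 °C, or under 10% at both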
HCMV NEC inh: disrupts HCMV UL50-UL53 complex binding | HTRF UL50-UL53 interaction, normalized percent inhibition | inhibition, % (no concentration beside the values) | hit rate 0.15% among 190,000; in the data active means inhibition above about 27%, passing the limit was not always enough
Sa helicase inh: S. aureus DNA helicase inhibition; purified S. aureus helicase, fluorescence unwinding assay; inhibition, % (concentration not given with the values); hit rate 0.05% among 120,000; AID 485395; in the data active means inhibition above about 25%, passing the limit was not always enough;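 further: 0% = mean of negative control wells and 100% = mean of positive control wells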
* = called active by the depositor; nt = not tested or not shown. This excerpt belongs to a sample that is enriched for hits.

SMILES	Sa growth inh	HCMV NEC inh	Sa helicase inh
Cc1cc(N2CCCC2)nc(-n2nc(C)cc2C)n1	7.7*	-12	0
COc1ccc(-c2nc(N)sc2-c2ccccc2)cc1	nt	-19	16
Cc1ccc(-c2ccnc(-c3ccc(O)cc3)n2)cc1	nt	6	nt
COc1ccccc1C(=O)CSc1ccc(Cl)cc1	6.6*	-26	-17
CC(C)(Oc1ccc(Cl)cc1)C(=O)Nc1nccs1	95	-9	-9
O=S(=O)(c1cc(Cl)sc1Cl)N1CCOCC1	89	-21	nt
CCC(C)NC(=O)c1ccc(CN2CCCn3nc(C)cc32)cc1 (stereo unspecified)	nt	-14	nt
COc1cc(CNCCSc2nnnn2C)ccc1OCC(=O)NC(C)(C)C	nt	-13	nt
CCOC1(O)C(=O)c2ccccc2C(=O)C1(O)OCC (stereo unspecified)	80	97*	8
CCc1ccc(-n2c(=O)oc3ccc(Cl)cc3c2=O)cc1	46	nt	7
O=C(N=Nc1c(O)[nH]c(=O)[nH]c1=O)c1ccccn1	101	-19	5
COc1ccc(C(c2ccc3cccnc3c2O)N2CCCC2)cc1 (stereo unspecified)	96	-17	-20
CO[C@H]1C[C@H](O[C@H]2[C@H](C)[C@@H](OC3O[C@H](C)C[C@H](N(C)C)[C@H]3O)[C@@H](C)C[C@]3(CO3)C(=O)[C@H](C)[C@@H](O)[C@@H](C)[C@@H](C)OC(=O)[C@@H]2C)O[C@@H](C)[C@@H]1O (stereo partly specified)	-0.6*	-33	nt
CCN(Cc1ccccc1)C(=O)Cc1ccccc1	103	-8	nt
COCCNc1nnc(SCN2C(=O)c3ccccc3C2=O)s1	112	-29	8
CC(C)NC(=O)C1CCN(c2ccc(F)cc2)C1=O (stereo unspecified)	nt	9	nt
NC(=O)COC(=O)CCc1nc2ccccc2c(=O)[nH]1	116	8	-15
CCN1/C(=C/C2=CC(=O)CC(C)(C)C2)Sc2ccccc21	1.0*	nt	-76
O=c1c2cncnc2[nH]n1-c1ccccc1	nt	-25	-20
O=C(Nc1nc(-c2cccs2)cs1)c1ccc(S(=O)(=O)N2CCOCC2)cc1	89	-16	6
Cc1cc(=O)[nH]c(SCC(=O)Nc2ccc(Br)cc2)c1C#N	7.7*	-8	0
O=C(C1CC1)N1CCCc2cc(NS(=O)(=O)CCc3ccccc3)ccc21	nt	-2	nt
CCOC(=O)c1oc2ccccc2c1COC(=O)CCC(=O)c1ccccc1	104	-13	-1
CS(=O)(=O)CCC(C(=O)Oc1cccc2cccnc12)N1C(=O)c2ccccc2C1=O (stereo unspecified)	0.7*	-11	12
Cc1nn(-c2ccc(N3CCCCC3)nn2)c(C)c1CCC(=O)NCCc1c[nH]c2ccccc12	nt	-17	nt
SMILES	Sa growth inh	HCMV NEC inh	Sa helicase inh
Cc1cc(C)c2c(=O)cc(CSCC(=O)Nc3nnc(C)s3)[nH]c2c1	-0.5*	nt	nt
Cc1c(C(=O)NC(C)C)oc2c1-c1[nH]ncc1CC2	83	70*	nt
Oc1ccc2ccccc2c1/C=N/c1nccs1	111	108*	-51
CCOc1ccc(N(CC(=O)Nc2ccc(F)c(Cl)c2)S(=O)(=O)c2ccc(SC)cc2)cc1	nt	-20	nt
C=C(C)C1Cc2cc3ccc(=O)oc3cc2O1 (stereo unspecified)	103	-23	1
COc1ccc(C2Nc3ccccc3-n3cc4c(=O)n(C)c(=O)n(C)c4c32)c(OC)c1 (stereo unspecified)	nt	-9	nt
CC(=O)NC(c1ccco1)c1c(O)ccc2ccccc12 (stereo unspecified)	89	-7	1
Cc1ccccc1Cn1nnc2c(=O)[nH]c(C3CCN(C(=O)c4ccc(F)cc4)CC3)nc21	19	15	nt
O=S(=O)(c1cc(O)cc(S(=O)(=O)C(F)(F)F)c1)C(F)(F)F	-0.3*	-13	8
CCc1ccc(C2c3c(n[nH]c3C)C(=O)N2c2ccc(Br)cc2)cc1 (stereo unspecified)	nt	-22	nt
CC(C)NC(=O)n1cc(F)c(=O)[nH]c1=O	-0.6*	-12	-4
O=C(CC(Sc1ccc(Br)cc1)C(=O)O)c1ccc(Cl)cc1 (stereo unspecified)	2.0*	-12	12
Cc1cc(C)cc(Nc2nc3cc(Cl)c(Cl)cc3nc2-n2nc(C)cc2C)c1	104	-4	nt
CCNC(=O)/N=C1\NC(=O)C(C(C)C)O1 (stereo unspecified)	86	-32	-7
CCOC(=O)/C(C#N)=C1\C(=O)Nc2ccccc21	104	-22	0
CC(C)C1O/C(=N\C(=O)Nc2ccc(Cl)c(Cl)c2)NC1=O (stereo unspecified)	0.5*	-15	-3
O=C(O)COCC1CCCO1 (stereo unspecified)	83	10	13
CCC(c1nnc(SCC(=O)NCCc2ccc(Cl)cc2Cl)o1)N(C)C (stereo unspecified)	88	-12	44*
CCn1cc(C(=O)O)c(=O)c2cc(F)c(N3CCNC(C)C3)c(F)c21 (stereo unspecified)	-0.6*	-60	nt
CC(C)(Oc1ccc(Cl)cc1)C(=O)Nc1nnc(C(F)(F)F)s1	-1.1*	-14	32
CO[C@@H]1[C@@H](OC(N)=O)[C@@H](O)[C@H](Oc2ccc3c(O)c(NC(=O)c4ccc(O)c(CC=C(C)C)c4)c(=O)oc3c2C)OC1(C)C	-0.8*	-7	nt
COc1ccc(-c2nn(C)c3sc(C(=O)NCCCN4CCOCC4)cc23)cc1OC	134	4	32
O=S(=O)(c1cccs1)c1cccs1	94	-10	nt
NC[C@H]1O[C@H](OC2[C@@H](N)C[C@@H](N)[C@H](O[C@H]3O[C@H](CO)[C@@H](O)[C@H](N)[C@H]3O)[C@H]2O)[C@H](O)[C@@H](O)[C@@H]1O (stereo partly specified)	99	7	nt
Cc1oc(C)c2c(=O)cc(-c3ccc4c(c3)OCO4)cc(OC(=O)c3ccc(F)cc3)c12	nt	-28	nt
SMILES	Sa growth inh	HCMV NEC inh	Sa helicase inh
O=C1C(c2c(O)[nH]c3ccccc23)=Nc2ccccc21	91	-15	nt
CC(=O)Nc1ccc(S(=O)(=O)NCc2ccc3c(c2)N(C(=O)c2ccccc2)CC3)cc1	nt	21	nt
Cc1ccc(C(=O)C2=C(O)C(=O)N(CC3CCCO3)C2c2cccc(Cl)c2)o1 (stereo unspecified)	nt	-24	-4
Cc1ccc(NC(=O)c2c(-n3c(C)ccc3C)sc3c2CCCC3)cc1	90	nt	7
Cc1cc(-n2nc(C)cc2C)nc(-n2nc(C)cc2C)n1	nt	-5	nt
CCCC1CCC(c2ccc(C(=O)CCN(C)C)cc2)CC1 (stereo unspecified)	-0.5*	3	20
N#Cc1ccc(CSc2nc3ccc(Cl)cc3[nH]2)cc1	65	-8	6
O=S(=O)(c1ccc(Cl)cc1)C(F)(F)F	97	10	-1
Oc1ccc2c(c1)c(-c1ccccc1)nn2-c1ccccc1	20*	-23	-26
C=CCNC(=O)c1nnn(-c2ccc3noc(-c4ccc(Br)cc4)c3c2)c1C	nt	-18	nt
O=c1[nH]c(=O)n(C2C[C@@H](O)[C@@H](CO)O2)cc1F (stereo partly specified)	-0.7*	-44	nt
COc1ccc(Cn2nnc3c(=O)[nH]c(C4CCN(C(=O)c5ccc(C)cc5)CC4)nc32)cc1OC	10	7	nt
C/C(=N\NC(N)=O)C1CCCCC1	98	-25	8
CCn1c(=O)c(C(=O)CNc2ccc(S(C)(=O)=O)cc2)c(N)n(Cc2ccccc2)c1=O	97	-7	-10
CC(C)C(=O)/C(C#N)=N/Nc1ccc(F)cc1	8.0*	-50	-13
CCCn1cnc2cc(NCc3ccccc3O)ccc21	98	nt	0
CS(=O)(=O)c1ncc(Cl)c(C(=O)N2CCN(c3cccc(Cl)c3)CC2)n1	64	13	nt
C=CC(=O)Nc1cccc(Oc2ccnc(Nc3ccc(N4CCN(C)CC4)cc3)n2)c1	nt	-6	nt

Screens from PubChem.
